The record followed here is PubChem BioAssay (Tox21).

Experiment [1] is described as follows: qHTS assay to identify small molecule agonists of the hypoxia (HIF-1) signaling pathway - cell viability counter screen (AID 1224844; calls by dose curve; further: nearly all actives have a fitted effect of over 50% in size; further: potency means the concentration at half of the fitted maximal effect). Summed up:
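HRE-bla ME-180 cells in medium with 0.5% dialyzed FBS were preincubated 5 hrs at 37C, exposed to compounds for 17 hrs, then viability was read as CellTiter-Glo luminescence after 30 min at room temperature, in the reporter wells.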

Experiment [2] in a line: qHTS assay to identify small molecule agonists of H2AX (AID 1224845; active means well fitted activation curve with a large enough effect in the signal ratio in the repeat runs, not every such curve was filed as active; the % refers to the signal ratio). An outline of the steps:
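Wild-type CHO-K1 cells plated overnight, then exposed 3 hr at 37C to compounds at 15 concentrations (0.76% DMSO). Lysed, then HTRF anti-pH2AX(S139)-cryptate/anti-H2AX-d2 detection after 24 hr at room temperature; emissions 665 and 620 nm.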

Experiment [3] can be described thus: qHTS assay to identify small molecule agonists of H2AX - cell viability counter screen (AID 1224847; calls by dose curve; further: nearly all actives have a fitted effect of over 30% in size; further: potency means the concentration at half of the fitted maximal effect). Summed up: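 After overnight plating of 1000 CHO-K1 cells per well, a 15-concentration compound series was applied for 3 hr at 37C. Luminescence from CellTiter-Glo, read following 30 min at room temperature, reflected cell viability.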
In general terms: Quantitative high-throughput screening tests each substance at several concentrations.

Experiment [4] can be described thus: qHTS assay to identify small molecule antagonists of the estrogen related receptor (ERR) signaling pathway from Tox21 library (AID 1224848). Further: nearly all actives have a fitted effect of over 50% in size. Further: potency means the concentration at half of the fitted maximal effect. An outline of the steps:
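Screening used an ERR reporter line supplied by NTP, exposed for 18 h at 37 C to library compounds delivered in DMSO. Signal was luciferase luminescence developed with ONE-Glo at room temperature for 30 min.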

Experiment [5] can be described thus: qHTS assay to identify small molecule agonists of the estrogen related receptor (ERR) signaling pathway from Tox21 library (AID 1224849; calls by dose curve; further: nearly all actives have a fitted effect of over 15% in size). Particulars: ERR reporter cell line, ONE-Glo luciferase, 18 h; at 92.4 µM (top of the series) unless noted. Summed up: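 ERR reporter cell line (NTP) seeded, rested 6 h at 37 C/5% CO2, then pinned with Tox21 compounds in DMSO. After 18 h at 37 C, ONE-Glo luciferase luminescence was read following 30 min at room temperature.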

Experiment [6] is described as follows: qHTS RealTime-Glo MT Cell Viability Assay in HepG2 cells - 24 hour (AID 1224867). Further: nearly all actives have a fitted effect of over 50% in size. Summed up:
(§1)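 HepG2 suspension premixed with RealTime-Glo reagents is plated at 600 cells per well and left 5 h at 37 C/5% CO2. Compounds in DMSO then go in, and bioluminescence reflecting viable cell number is recorded over 40 h.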

Experiment [7] can be described thus: qHTS RealTime-Glo MT Cell Viability Assay in HEK293 cells - 32 hour (AID 1224868). Further: nearly all actives have a fitted effect of over 50% in size. Further: potency means the concentration at half of the fitted maximal effect. An outline of the steps:
(§2)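 Reads taken at 0, 8, 16, 24, 32 and 40 h from the same wells. HEK293 cells (600/well) carried RealTime-Glo reagents from seeding, with compound added after a 5 h settle at 37 C.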

Experiment [8] in a line: A CellTox Green Cytotoxicity Assay to monitor cytotoxicity in HEK293 cells - 0 hour (AID 1224869). Further: nearly all actives have a fitted effect of over 50% in size. An outline of the steps: (§3)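 HEK293 cells premixed with CellTox Green dye were seeded at 600 cells/well and left 5 h at 37 C/5% CO2 before pin transfer of 23 nL compound in DMSO. Fluorescence from dye bound to dead-cell DNA was read during 40 h treatment.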
Experiment [9] in a line: qHTS RealTime-Glo MT Cell Viability Assay in HepG2 cells - 40 hour (AID 1224870). Further: nearly all actives have a fitted effect of over 50% in size. An outline of the steps:
(§4)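 HepG2 cells mixed with RealTime-Glo MT reagents (NanoLuc plus cell-permeant prosubstrate) were seeded at 600 cells/well, incubated 5 h at 37 C/5% CO2, then pinned with compounds in DMSO; nonlytic luminescence tracked viability during 40 h treatment.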

Experiment [10] can be described thus: A CellTox Green Cytotoxicity Assay to monitor cytotoxicity in HEK293 cells - 40 hour (AID 1224871). Further: nearly all actives have a fitted effect of over 45% in size. Further: potency means the concentration at half of the fitted maximal effect. An outline of the steps:
as §3

A short description of experiment [11]: qHTS RealTime-Glo MT Cell Viability Assay in HEK293 cells - 16 hour (AID 1224872). Further: nearly all actives have a fitted effect of over 50% in size. Further: potency means the concentration at half of the fitted maximal effect. Summed up:
as §2

Experiment [12] in a line: qHTS RealTime-Glo MT Cell Viability Assay in HepG2 cells - 8 hour (AID 1224873). Further: nearly all actives have a fitted effect of over 55% in size. Summed up: as §4
A short description of experiment [13]: qHTS RealTime-Glo MT Cell Viability Assay in HEK293 cells - 40 hour (AID 1224874). Further: nearly all actives have a fitted effect of over 50% in size. Further: potency means the concentration at half of the fitted maximal effect. Particulars: RealTime-Glo luminescence; max response: stronger effect = lower value. An outline of the steps:
(§5)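 HEK293 cells mixed with RealTime-Glo reagents (NanoLuc plus cell-permeant prosubstrate) at 600 cells/well, preincubated 5 h at 37 C/5% CO2, then given 23 nL compound in DMSO. Nonlytic luminescence from viable cells was read at 0, 8, 16, 24, 32 and 40 h.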

The nature of experiment [14]: A CellTox Green Cytotoxicity Assay to monitor cytotoxicity in HEK293 cells - 24 hour (AID 1224875). Further: nearly all actives have a fitted effect of over 45% in size. Summed up: as §3
Experiment [15] is described as follows: A CellTox Green Cytotoxicity Assay to monitor cytotoxicity in HepG2 cells - 16 hour (AID 1224876). Further: nearly all actives have a fitted effect of over 45% in size. An outline of the steps: (§6)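 HepG2 cells were seeded together with the CellTox Green dye at 600 cells/well, left 5 h at 37 C/5% CO2, then given compounds in DMSO. Fluorescence from dye bound to dead-cell DNA was read repeatedly over 40 h of treatment at 37 C.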

The nature of experiment [16]: qHTS RealTime-Glo MT Cell Viability Assay in HepG2 cells - 32 hour (AID 1224877). Further: nearly all actives have a fitted effect of over 55% in size. Summed up: as §1
Experiment [17] is described as follows: A CellTox Green Cytotoxicity Assay to monitor cytotoxicity in HepG2 cells - 24 hour (AID 1224878). Further: nearly all actives have a fitted effect of over 45% in size. Summed up:
as §6

Experiment [18] in a line: A CellTox Green Cytotoxicity Assay to monitor cytotoxicity in HepG2 cells - 40 hour (AID 1224879). Further: nearly all actives have a fitted effect of over 40% in size. An outline of the steps:
as §6

The nature of experiment [19]: qHTS RealTime-Glo MT Cell Viability Assay in HEK293 cells - 0 hour (AID 1224880). An outline of the steps:
as §5

Experiment [20] is described as follows: qHTS assay to identify small molecule agonists of the hypoxia (HIF-1) signaling pathway (AID 1224846; active means well fitted activation curve with a large enough effect in the signal ratio in the repeat runs, not every such curve was filed as active; the % refers to the signal ratio). Summed up: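 HRE-bla ME-180 cells (beta-lactamase reporter under hypoxia response element) were plated at 2,000 cells/well in medium with 0.5% dialyzed FBS, rested 5 hrs, then given compounds in DMSO for 17 hrs at 37C, 5% CO2. Reporter induction was read with CCF4-AM FRET substrate.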

Where “and” joins values, the source holds several entries; their conditions need not be identical. Equal values may be shown once. A number with no mark means an inactive call. Inconclusive results are not listed. Calls of active or inactive are those of the source. Unless noted, the call rests on the fitted dose curve; in most records, active means well fitted curve in the direction sought with a large enough effect in the repeat runs; inconclusive means weak or mixed curves; inactive means no such curve, though single readings can be large; an effect the other way counts as inactive or inconclusive.
On the % scale 0 is the no-effect control and ±100 the full control effect.

As for `CC(CO)CO`, the Potency result in experiment [1], in [2], in experiment [3], in experiment [4], in experiment [6] and in experiment [7] was “inactive” each time. Further, the Potency entry in [8], in [9], in [10], in experiment [11], in [12] and in [14] was “inactive” each time. For the same molecule, the Potency entry in [15], in [16], in experiment [17], in experiment [18] and in experiment [19] was “inactive” throughout. In [5], the activity change, positive = activation is 0.194%. For the same molecule, in experiment [13], the max response is 3.5%.

`CCOC(=O)[C@H](CCc1ccccc1)N[C@@H](C)C(=O)N(CC(=O)O)C1Cc2ccccc2C1`: the Potency in experiment [1] is 7.56 µM (active). The Potency result in experiment [2], in experiment [3], in experiment [7], in experiment [8], in experiment [10] and in experiment [11] was “inactive” each time. Besides, the Potency result in [12], in experiment [14], in [15], in experiment [17], in experiment [18] and in experiment [19] was “inactive” in each case. Moreover, the molecule was classed as inactive in experiment [20]. Further, the max response in [13] is 5.01%.

Take `CCc1ccccc1`: the Potency entry in [1], in experiment [2], in experiment [3], in [6], in experiment [8] and in [9] was “inactive” in each case. Also, the Potency result in experiment [11], in experiment [12], in experiment [14], in experiment [15], in experiment [16] and in experiment [17] was “inactive” in each case. Further, the Potency result in [18] and in experiment [19] was “inactive” each time. Moreover, the result in [20] was inactive. Further, the max response in experiment [13] was 10.2%.

`c1ccc2c(c1)CCc1ccccc1N2`: the Potency result in [1], in experiment [2], in [6], in experiment [7], in experiment [8] and in experiment [11] was “inactive” in each case. For the same molecule, the Potency result in experiment [12], in experiment [14], in experiment [15], in experiment [16], in experiment [17] and in experiment [18] was “inactive” each time. The Potency result in experiment [19] is “inactive”. For the same molecule, in experiment [20], the molecule was classed as inactive. Besides, the Potency in experiment [3] was 101 µM (active); in experiment [10] it was 49.2 µM (active). The max response in experiment [13] was -22.1% and -5.28%.

Consider `Cc1cc(C)cc(N)c1`, for which the Potency entry in experiment [1], in experiment [2], in experiment [3], in experiment [6], in experiment [7] and in [8] was “inactive” in each case. The Potency entry in experiment [9], in experiment [10], in experiment [11], in experiment [12], in experiment [14] and in experiment [15] was “inactive” throughout. Also, the Potency entry in experiment [16], in experiment [17], in experiment [18] and in experiment [19] was “inactive” throughout. The max response in experiment [13] is -4.23%.

Regarding `CC(CC1c2ccccc2CCc2ccccc21)CN(C)C` (stereo unspecified), the Potency in experiment [1] is 10.7 µM (active). Further, the Potency result in [2], in experiment [3], in [6], in experiment [7], in experiment [8] and in experiment [9] was “inactive” in each case. The Potency entry in experiment [10], in experiment [11], in [12], in [14], in experiment [15] and in [16] was “inactive” in each case. Further, in experiment [19], the Potency result is “inactive”. For the same molecule, the result in experiment [20] was inactive.

With `CN1C(=O)N(c2ccccc2Br)Cc2cnc(Nc3ccc4c(c3)OCC(CO)O4)nc21` (stereo unspecified), the Potency result in experiment [1], in experiment [2], in experiment [8], in [10], in [14] and in [19] was “inactive” in each case. For the same molecule, the Potency in experiment [3] is 31.8 µM (active); in experiment [4] it was 8.63 µM (active); in [7], 6.16 µM (active); in experiment [11] it was 6.92 µM (active); in experiment [13], 4.36 µM (active). Also, the activity change, positive = activation in experiment [5] is -69.6%.
